This is an account of results in PubChem BioAssay.

Calls of active or inactive are those of the source.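 How the source made its calls, unless noted: active means inhibition above 20% together with a positive visual image hit; inconclusive means visual image hit but inhibition not above 20%; inactive means no visual image hit.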

Assay [1] can be described thus: inhibitors of TNFa-induced NFkB p65 translocation, primary screen, imaging, HUVEC, MLSMR starter and 10KST1 sets (AID 438).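 Further: compound added about 3h40 before a 20 min TNFalpha stimulation.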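 On inhibition: signal is the nuclear over cytoplasmic p65 intensity ratio per well.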 The note with it: HUVEC TNFa-induced p65 nuclear translocation; cell count: measured here: nuclei count (cytotoxicity indicator), at 2.08 µM; inhibition: at 2 µM, stronger effect = higher value, 0% TNFa-plus-vehicle, 100% no-TNFa wells.
A short description of assay [2]: reduction of polyQ htt aggregates in cells – imaging, exon1htt(103Q)mCFP cells, high-content imaging, primary screen (AID 483;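 active means visual image review flags a hit and inhibition of aggregation exceeds 20%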;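 further: compound exposure lasted 3 days before fixation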;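 on nuclei count: percent of the per-plate median nuclei count of sample wells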). The note with it: exon1htt(103Q)mCFP cell line, aggregate imaging, at 2 µM; inhibition of aggregation: stronger effect = higher value; nuclei count: measured here: cell count, toxicity.
A short description of assay [3]: endothelial E-selectin expression blockers – imaging, HUVEC, immunofluorescence, MLSMR starter and 10KST1 sets, primary screen (AID 487;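 active means visually confirmed hit in the image check and inhibition above 20%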;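 on inhibition: signal is fraction of cell area covered by stained E-selectin grains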;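 on nuclei count: 100% = median nuclei count of all wells on the same plate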). As to conditions: HUVEC TNFalpha-induced E-selectin immunofluorescence imaging, at 2 µM; inhibition: stronger effect = higher value; nuclei count: measured here: cell number, toxicity.
The target of assay [4] is Voltage-gated potassium channel subunit beta-2 (Rattus norvegicus) (UniProt P62483). Kind of assay: inhibitors of rat Kvbeta2 reductase activity – biochemical, NADPH fluorescence, primary screen (AID 622;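 active means fluorescence slope higher than the sample average by over 3 SD, cut at about -0.22 in these data, passing the limit was not always enough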;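 further: slope of raw intensity against log time taken from 70 to 1610 s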). As to conditions: recombinant KvBeta, 4-cyanobenzaldehyde reduction, at 10 µM, stronger effect = higher value.
For assay [5] the target is unchanged. The experiment in a line: enhancers of rat Kvbeta2 NADPH turnover – biochemical, NADPH fluorescence, primary screen (AID 623;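 active means NADPH fluorescence slope more negative than the mean of all samples by about 3 SD, 99.7% confidence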;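 further: fluorescence intensity change per second fitted from 20 to 320 s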). As to conditions: Recombinant KvBeta, NADPH fluorescence decrease slope, 10 min; at 10 µM; stronger effect = lower value.
In assay [6] the target is Alpha-2C adrenergic receptor (Homo sapiens) (UniProt P18825). Kind of assay: compounds altering alpha2C-coupled GIRK flux – cell-based, HEK293 alpha2C/GIRK1/2, thallium flux, primary screen (AID 624;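 active means fluorescence slope after compound addition differing from the mean of all screened samples at 99.7% confidence, in either direction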;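 further: slope of fluorescence ratio to pre-addition baseline per second over 15 to 24 s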). The note with it: thallium flux BTC fluorescence, at 10 µM, actives lie on both sides.
The nature of assay [7]: blockers of RIG-like receptor reporter activation – cell-based, Sendai virus stimulus, luciferase, 10K MLSCN set, TLR/RLR signaling modifier project, primary screen (AID 602276;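 active means inhibition at or above 50% at 10 µM; inactive means inhibition below 50%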;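 further: firefly luciferase from ISG56 promoter only with Renilla not read in this screen; 0% = Sendai virus plus DMSO and 100% = medium plus DMSO without virus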). As to conditions: HEK293 RL24 IRF3 luciferase reporter, at 10 µM, stronger effect = higher value. (A reporter such as luciferase makes a cellular process visible.)
Assay [8] can be described thus: TLR3 IRF3 reporter activation blockers – cell-based, poly I:C stimulus, luciferase, 10K MLSCN set, primary screen (AID 602277;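 active means inhibition of the reporter signal at or above 50%; inactive means inhibition below 50%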). As to conditions: HEK293-TLR3 RL24 IRF3 luciferase reporter, at 10 µM, stronger effect = higher value.

Chain of Alpha-2C adrenergic receptor (Homo sapiens) (P18825 whole entry, looked up): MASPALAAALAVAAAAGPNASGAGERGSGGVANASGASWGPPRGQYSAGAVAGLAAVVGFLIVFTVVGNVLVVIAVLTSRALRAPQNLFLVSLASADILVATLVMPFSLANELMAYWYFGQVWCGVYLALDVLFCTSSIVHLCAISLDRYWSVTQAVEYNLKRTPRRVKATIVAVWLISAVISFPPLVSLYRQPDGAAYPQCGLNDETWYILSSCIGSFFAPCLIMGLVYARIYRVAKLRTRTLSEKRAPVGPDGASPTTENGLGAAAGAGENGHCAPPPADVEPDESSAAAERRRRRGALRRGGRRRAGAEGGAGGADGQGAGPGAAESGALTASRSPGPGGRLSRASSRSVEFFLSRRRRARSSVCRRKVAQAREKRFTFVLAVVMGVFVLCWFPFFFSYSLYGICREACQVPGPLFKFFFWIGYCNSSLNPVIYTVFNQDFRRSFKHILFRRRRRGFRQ
Chain of Voltage-gated potassium channel subunit beta-2 (Rattus norvegicus) (P62483 whole entry, looked up): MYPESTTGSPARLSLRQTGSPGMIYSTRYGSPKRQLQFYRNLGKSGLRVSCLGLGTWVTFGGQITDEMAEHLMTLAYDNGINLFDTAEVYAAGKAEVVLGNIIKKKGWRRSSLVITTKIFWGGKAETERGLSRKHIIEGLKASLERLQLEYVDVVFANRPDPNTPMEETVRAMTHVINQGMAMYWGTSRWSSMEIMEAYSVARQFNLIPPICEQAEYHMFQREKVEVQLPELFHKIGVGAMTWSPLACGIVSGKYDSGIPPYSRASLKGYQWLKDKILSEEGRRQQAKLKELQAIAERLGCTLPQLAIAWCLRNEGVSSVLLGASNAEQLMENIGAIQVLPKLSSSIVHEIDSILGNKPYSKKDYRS

With `Cc1cc(C)c2c(n1)nn1c(C3CC3)cc(C(F)(F)F)nc21`, the cell count in assay [1] was found to be 631. Also, the inhibition – broadly, the change of the read-out against control, counted positive when it falls – in assay [1] is -2% (inactive); in assay [3] it was -11.4% (inactive); in assay [7], 8.22% (inactive); in assay [8], 17.3% (inactive). The inhibition of aggregation in assay [2] is 1.3% (inactive). Also, the nuclei count in assay [2] was found to be 92.2%; in assay [3], 123%. Moreover, in assay [4], the fluorescence slope was -0.315 (inactive). Further, in assay [5], the NADPH fluorescence slope is 2.7e-06 (inactive). Further, in assay [6], the slope is 0.00594 (inactive).
Regarding `c1ccc(Cn2nnnc2CN2CCN(c3ncccn3)CC2)cc1`, in assay [1], the cell count was 717. For the same compound, the inhibition in assay [1] is -8.1% (inactive); in assay [3], -11.1% (inactive); in assay [7], 11.4% (inactive); in assay [8], 20.1% (inactive). Also, the inhibition of aggregation in assay [2] was -12.8% (inactive). Moreover, the nuclei count amounted to 114% in assay [2] and 130% in assay [3]. Also, the fluorescence slope in assay [4] is -0.585 (inactive). The NADPH fluorescence slope in assay [5] is -4.5e-05 (inactive). In assay [6], the slope is 0.0043 (inactive).
Take `C/C(N)=C(/C#N)C(=O)COC(=O)CCSc1ccccc1`: in assay [1], the cell count was 422. Moreover, the inhibition in assay [1] was 3.1% (inactive); in assay [3] it was -20.4% (inactive); in assay [7], 13.7% (inactive); in assay [8], -9.84% (inactive). Also, the inhibition of aggregation in assay [2] is 7.6% (inactive). Besides, the nuclei count came to 117% in assay [2] and 107% in assay [3]. Besides, the fluorescence slope in assay [4] is -0.464 (inactive). The NADPH fluorescence slope in assay [5] was -6.7e-05 (inactive). Moreover, the slope in assay [6] is 0.00505 (inactive).
Consider `Cc1nnc(SCc2nc3ccccc3s2)n1-c1ccccc1`, for which the cell count in assay [1] is 394. The inhibition in assay [1] is -1% (inactive); in assay [3], -324% (inactive); in assay [7], 13.8% (inactive); in assay [8], -17.5% (inactive). Further, in assay [2], the inhibition of aggregation was -14.1% (inactive). The figures for the nuclei count in assay [2] and in assay [3] were 83.9% and 153%, respectively. In assay [4], the fluorescence slope was -0.317 (inactive). Besides, in assay [5], the NADPH fluorescence slope is 7.5e-06 (inactive). For the same compound, in assay [6], the slope was 0.005 (inactive).
On to `COc1ccc(C(=O)Nc2cccc(C)c2)cc1S(=O)(=O)N1CCOCC1`, for which, in assay [1], the cell count is 550. The inhibition is -25.9% (inactive) in assay [1], -48.3% (inactive) in assay [3], 6.15% (inactive) in assay [7] and 3.92% (inactive) in assay [8]. Further, in assay [2], the inhibition of aggregation is 0.7% (inactive). For the same compound, the nuclei count in assay [2] was 102%; in assay [3] it was 111%. In assay [4], the fluorescence slope is -0.572 (inactive). The NADPH fluorescence slope in assay [5] was -5.7e-05 (inactive). Moreover, the slope in assay [6] is 0.0063 (inactive).
With `CCOC(=O)N1CCN(C(=O)COc2ccc(S(=O)(=O)NC(C)C)cc2)CC1`, the cell count in assay [1] worked out at 623. The inhibition in assay [1] was 6.2% (inactive); in assay [3] it was 11.5% (inactive); in assay [7], 10.8% (inactive); in assay [8], 24.1% (inactive). Further, the inhibition of aggregation in assay [2] is -5.3% (inactive). Besides, the values for the nuclei count in assay [2] and in assay [3] were 110% and 115%, respectively. Further, the fluorescence slope in assay [4] is -0.548 (inactive). In addition, in assay [5], the NADPH fluorescence slope is -3.6e-05 (inactive). The slope in assay [6] is 0.00507 (inactive).
In the case of `CS(=O)(=O)N1CCCC(C(=O)NCc2ccccc2Cl)C1` (centres undefined), in assay [1], the cell count is 636. Also, the inhibition in assay [1] is -10.2% (inactive); in assay [3], -124% (inactive); in assay [7] it was 3.11% (inactive); in assay [8] it was 8.19% (inactive). For the same compound, the inhibition of aggregation in assay [2] was 20.1% (inactive). The nuclei count in assay [2] worked out at 77.4%; in assay [3] it was 97.8%. For the same compound, in assay [4], the fluorescence slope was -0.59 (inactive). Besides, the NADPH fluorescence slope in assay [5] is -1.1e-05 (inactive). The slope in assay [6] was 0.00562 (inactive).
Regarding `O=c1c2ccccc2nc(SCc2cccc(F)c2)n1Cc1ccco1`, in assay [1], the cell count is 361. Also, the inhibition is -3.4% (inactive) in assay [1], -37.1% (inactive) in assay [3], 9.34% (inactive) in assay [7] and 4.77% (inactive) in assay [8]. For the same compound, in assay [2], the inhibition of aggregation is 4.4% (inactive). The figures for the nuclei count in assay [2] and in assay [3] were 87.4% and 91.3%, respectively. The fluorescence slope in assay [4] was -0.37 (inactive). The NADPH fluorescence slope in assay [5] is 2.5e-05 (inactive). Further, in assay [6], the slope was 0.0116 (inactive).
In the case of `COC(=O)C1(C#N)C(c2ccccc2)C1(C(=O)OC)C(=O)OC` (centres undefined), the cell count in assay [1] came out at 450. Further, the inhibition in assay [1] is 2.6% (inactive); in assay [3] it was -21.2% (inactive); in assay [7] it was 13.2% (inactive); in assay [8], 26.1% (inactive). The inhibition of aggregation in assay [2] was -8.3% (inactive). Also, the figures for the nuclei count in assay [2] and in assay [3] were 103% and 118%, respectively. Further, in assay [4], the fluorescence slope was -0.522 (inactive). In assay [5], the NADPH fluorescence slope is -2.1e-05 (inactive). In addition, in assay [6], the slope was 0.00516 (inactive).
